# Measurements as given in PubChem BioAssay.
# Where “and” joins values, the source holds several entries; their conditions need not be identical. Identical values can stand only once. Calls of active or inactive are those of the source.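 How the source made its calls, unless noted: active means normalized viability below 100% at a tested concentration; inactive means the rest.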
# What was measured:
# [1] = sensitizers of A549 cells to miR-34 induction, primary screen, imaging, A549 dox-inducible miR-34, nuclei and caspase counts (AID 1347080;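 active means compounds whose cell count with miR-34 switched on is under 0.7 times the count with it off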); details: A549 miR-34 inducible, Hoechst nuclei count, 48 h
# [2] = survival rescue of mitochondrial mutant cells in low glucose, primary screen, MELAS cybrids, Rieske KO mouse fibroblasts, CellTiter-Glo (AID 1508586;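 active means mean z-score across replicates of 1.96 or higher in either the MELAS or the Rieske mutant cell line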;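 further: z relative to plate mean and SD of compound and empty wells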)
# [3] = ovarian cancer cell viability with rucaparib, profiling panel, oncology-focused library, rucaparib conditional (AID 1508598); details: patient-derived ovarian cancer cells, CellTiter-Glo viability, 144 h, stronger effect = lower value
# [4] = viability rescue of complex I mutant cybrids, primary screen, cell-based, galactose medium, ATP luminescence (AID 1645843;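 active means z-score of at least 1.8 in each of two replicates, scored against plate mean and spread of sample wells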;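 further: positive z means more ATP and so rescue of galactose-driven cybrid death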); details: complex I mutant cybrid cells, 72 h, stronger effect = higher value
# [5] = liver-stage malaria parasite growth inhibition, primary screen, cell-based, HepG2, luciferase luminescence, HepG2 viability (AID 624349; in the data active means parasite load remaining mostly below about 12%, no sharp cut-off; inactive means mostly above about 10%;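 further: 100% = mean of DMSO negative control wells on the same plate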); details: P. berghei liver stage in HepG2, luciferase luminescence, concentration not given here; parasite load remaining: stronger effect = lower value; viability: measured here: HepG2 viability without parasites
# [6] = biological target: NAD(+) hydrolase SARM1 (Homo sapiens) (UniProt Q6SZW1); experiment: SARM1 TIR NADase inhibitors, cell lysate, NAD-Glo luminescence (AID 1508614;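 active means compound whose remaining NAD level is above about 45 nM, limit read from the data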); details: SAM-TIR HEK293T lysate NADase, at 1 µM, stronger effect = higher value
# [7] = stronger effect = lower value, cell number ratio, induced over uninduced
# [8] = measured here: relative caspase fold change +Dox/-Dox
# [9] = measured here: total cells with miR-34 induction, stronger effect = lower value
# [10] = measured here: total cells without miR-34 induction
# [11] = MELAS cybrid survival, CellTiter-Glo 48 h, stronger effect = higher value
# [12] = Rieske KO mouse fibroblast survival, CellTiter-Glo 72 h
# [13] = at 0.000305 µM, OCI-C5x cells, with rucaparib 10 µM, 100% = cells with rucaparib alone
# [14] = at 0.000305 µM, OCI-C5x cells, without rucaparib
# [15] = at 0.000305 µM, OCI-P5x cells, with rucaparib 20 µM, 100% = cells with rucaparib alone
# [16] = at 0.000305 µM, OCI-P5x cells, without rucaparib
# [17] = at 0.00122 µM, OCI-C5x cells, with rucaparib 10 µM, 100% = cells with rucaparib alone
# [18] = at 0.00122 µM, OCI-C5x cells, without rucaparib
# [19] = at 0.00122 µM, OCI-P5x cells, with rucaparib 20 µM, 100% = cells with rucaparib alone
# [20] = at 0.00122 µM, OCI-P5x cells, without rucaparib
# [21] = at 0.00488 µM, OCI-C5x cells, with rucaparib 10 µM, 100% = cells with rucaparib alone
# [22] = at 0.00488 µM, OCI-C5x cells, without rucaparib
# [23] = at 0.00488 µM, OCI-P5x cells, with rucaparib 20 µM, 100% = cells with rucaparib alone
# [24] = at 0.00488 µM, OCI-P5x cells, without rucaparib
# [25] = at 0.0195 µM, OCI-C5x cells, with rucaparib 10 µM, 100% = cells with rucaparib alone
# [26] = at 0.0195 µM, OCI-C5x cells, without rucaparib
# [27] = at 0.0195 µM, OCI-P5x cells, with rucaparib 20 µM, 100% = cells with rucaparib alone
# [28] = at 0.0195 µM, OCI-P5x cells, without rucaparib
# [29] = at 0.0781 µM, OCI-C5x cells, with rucaparib 10 µM, 100% = cells with rucaparib alone
# [30] = at 0.0781 µM, OCI-C5x cells, without rucaparib
# [31] = at 0.0781 µM, OCI-P5x cells, with rucaparib 20 µM, 100% = cells with rucaparib alone
# [32] = at 0.0781 µM, OCI-P5x cells, without rucaparib
# [33] = at 0.313 µM, OCI-C5x cells, with rucaparib 10 µM, 100% = cells with rucaparib alone
# [34] = at 0.313 µM, OCI-C5x cells, without rucaparib
# [35] = at 0.313 µM, OCI-P5x cells, with rucaparib 20 µM, 100% = cells with rucaparib alone
# [36] = at 0.313 µM, OCI-P5x cells, without rucaparib
# Sequence of NAD(+) hydrolase SARM1 (Homo sapiens) (Q6SZW1 whole entry, looked up): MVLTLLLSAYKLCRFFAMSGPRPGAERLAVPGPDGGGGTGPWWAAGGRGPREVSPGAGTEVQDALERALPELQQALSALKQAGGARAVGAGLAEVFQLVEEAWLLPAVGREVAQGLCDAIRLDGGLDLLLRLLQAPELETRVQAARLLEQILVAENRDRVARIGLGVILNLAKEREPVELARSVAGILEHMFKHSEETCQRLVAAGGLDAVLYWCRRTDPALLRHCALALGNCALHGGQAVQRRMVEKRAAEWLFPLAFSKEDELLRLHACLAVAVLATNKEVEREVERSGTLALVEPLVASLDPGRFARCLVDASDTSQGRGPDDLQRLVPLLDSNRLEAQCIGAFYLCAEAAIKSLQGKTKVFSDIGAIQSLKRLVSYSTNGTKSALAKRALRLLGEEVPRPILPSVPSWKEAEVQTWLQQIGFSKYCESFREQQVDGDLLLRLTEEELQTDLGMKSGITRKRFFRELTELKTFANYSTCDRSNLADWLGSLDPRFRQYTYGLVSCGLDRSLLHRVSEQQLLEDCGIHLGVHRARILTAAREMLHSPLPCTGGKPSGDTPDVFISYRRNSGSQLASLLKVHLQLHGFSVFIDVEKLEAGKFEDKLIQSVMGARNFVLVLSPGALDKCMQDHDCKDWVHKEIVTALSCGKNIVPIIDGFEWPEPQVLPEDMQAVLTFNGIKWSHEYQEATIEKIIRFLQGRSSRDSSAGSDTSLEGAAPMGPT
smiles,measurement,setting,value
CCNC(=O)c1noc(-c2cc(Cl)c(O)cc2O)c1-c1ccc(OC)cc1,fold change,[1]; [7],0.987 (inactive)
same,fold change,[1]; [8],0.496
same,cell count,[1]; [9],2390
same,cell count,[1]; [10],2420
same,z-score,[2]; [11],2.58 (active)
same,z-score,[2]; [12],-1.9
same,viability,[3]; [13],129% (inactive)
same,viability,[3]; [14],113% (inactive)
same,viability,[3]; [15],105% (inactive)
same,viability,[3]; [16],98% (active)
same,viability,[3]; [17],120% (inactive)
same,viability,[3]; [18],120% (inactive)
same,viability,[3]; [19],101% (inactive)
same,viability,[3]; [20],102% (inactive)
same,viability,[3]; [21],138% (inactive)
same,viability,[3]; [22],120% (inactive)
same,viability,[3]; [23],100% (inactive)
same,viability,[3]; [24],101% (inactive)
same,viability,[3]; [25],181% (inactive)
same,viability,[3]; [26],140% (inactive)
same,viability,[3]; [27],33.1% (active)
same,viability,[3]; [28],82.6% (active)
same,viability,[3]; [29],73.6% (active)
same,viability,[3]; [30],39.7% (active)
same,viability,[3]; [31],17.1% (active)
same,viability,[3]; [32],9.14% (active)
same,viability,[3]; [33],39% (active)
same,viability,[3]; [34],22.6% (active)
same,viability,[3]; [35],12% (active)
same,viability,[3]; [36],7.17% (active)
same,viability,"[3]; at 1.25 µM, OCI-C5x cells, with rucaparib 10 µM, 100% = cells with rucaparib alone",9.37% (active)
same,viability,"[3]; at 1.25 µM, OCI-C5x cells, without rucaparib",6.36% (active)
same,viability,"[3]; at 1.25 µM, OCI-P5x cells, with rucaparib 20 µM, 100% = cells with rucaparib alone",4.69% (active)
same,viability,"[3]; at 1.25 µM, OCI-P5x cells, without rucaparib",4.76% (active)
same,viability,"[3]; at 5 µM, OCI-C5x cells, with rucaparib 10 µM, 100% = cells with rucaparib alone",8.73% (active)
same,viability,"[3]; at 5 µM, OCI-C5x cells, without rucaparib",6.88% (active)
same,viability,"[3]; at 5 µM, OCI-P5x cells, with rucaparib 20 µM, 100% = cells with rucaparib alone",4.38% (active)
same,viability,"[3]; at 5 µM, OCI-P5x cells, without rucaparib",3.37% (active)
CCc1nc(NC(=O)NCCc2nc(-c3ccc(C)cc3)no2)nn1C,fold change,[1]; [7],0.835 (inactive)
same,fold change,[1]; [8],1.88
same,cell count,[1]; [9],7240
same,cell count,[1]; [10],8670
same,z-score,[2]; [11],1.58 (inactive)
same,z-score,[2]; [12],-0.075
same,z-score,[4],2.27 (active)
NC[C@H]1O[C@H](O[C@H]2[C@H](O)[C@@H](O[C@H]3O[C@H](CO)[C@@H](O)[C@H](N)[C@H]3O)[C@H](N)C[C@@H]2N)[C@H](O)[C@@H](O)[C@@H]1O,parasite load remaining,[5],178% (inactive)
same,viability,[5],108%
same,fold change,[1]; [7],0.854 (inactive)
same,fold change,[1]; [8],1.26
same,cell count,[1]; [9],8420
same,cell count,[1]; [10],9860
same,z-score,[2]; [11],-0.387 (inactive)
same,z-score,[2]; [12],-0.145
same,remaining NAD,[6],10 nM (inactive)
Cc1c(OCC(F)(F)F)ccnc1C[S@@](=O)c1nc2ccccc2[nH]1,fold change,[1]; [7],0.977 (inactive)
same,fold change,[1]; [8],1.03
same,cell count,[1]; [9],7200
same,cell count,[1]; [10],7370
same,z-score,[2]; [11],-0.079 (inactive)
same,z-score,[2]; [12],-0.121
same,remaining NAD,[6],53 nM (active)
OCC1OC(Oc2cc(O)cc(C=Cc3ccc(O)cc3)c2)C(O)C(O)C1O (stereo not drawn),fold change,[1]; [7],0.967 (inactive) and 0.947 (inactive)
same,fold change,[1]; [8],1.94 and 0.831
same,cell count,[1]; [9],9700 and 8270
same,cell count,[1]; [10],10000 and 8720
same,z-score,[2]; [11],-0.124 (inactive)
same,z-score,[2]; [12],-0.651
same,z-score,[4],0.4 (inactive)
Cc1ccc(NC(=O)c2ccc(CN3CCN(C)CC3)cc2)cc1Nc1nc(-c2cccnc2)cs1,fold change,[1]; [7],0.856 (inactive)
same,fold change,[1]; [8],1.16
same,cell count,[1]; [9],5500
same,cell count,[1]; [10],6420
same,z-score,[2]; [11],-0.618 (inactive)
same,z-score,[2]; [12],0.938
same,viability,[3]; [13],103% (inactive)
same,viability,[3]; [14],124% (inactive)
same,viability,[3]; [15],105% (inactive)
same,viability,[3]; [16],93.4% (active)
same,viability,[3]; [17],105% (inactive)
same,viability,[3]; [18],120% (inactive)
same,viability,[3]; [19],109% (inactive)
same,viability,[3]; [20],96.2% (active)
same,viability,[3]; [21],112% (inactive)
same,viability,[3]; [22],129% (inactive)
same,viability,[3]; [23],102% (inactive)
same,viability,[3]; [24],92.7% (active)
same,viability,[3]; [25],109% (inactive)
same,viability,[3]; [26],124% (inactive)
same,viability,[3]; [27],99.3% (active)
same,viability,[3]; [28],85.4% (active)
same,viability,[3]; [29],100% (inactive)
same,viability,[3]; [30],123% (inactive)
same,viability,[3]; [31],97% (active)
same,viability,[3]; [32],92.9% (active)
same,viability,[3]; [33],113% (inactive)
same,viability,[3]; [34],124% (inactive)
same,viability,[3]; [35],102% (inactive)
same,viability,[3]; [36],84.1% (active)
